CYP2C9 inhib = inhibitors of human CYP2C9; AID 777; 96,000 tested, 20% active; CYP2C9 Supersomes, luciferin-H conversion, luminescence; inhibition, % at 5 µM;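 active = blocking of liver enzyme CYP2C9 beyond about 50% at 5 µM, limit read from the data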
CD11b adhes inh = inhibitors of human CD11b/CD18 binding to fibrinogen; K562 CD11b/CD18 adhesion to fibrinogen, ATPlite luminescence; Mn2+ added to activate the integrin; inhibition, % at 10 µM; 93,000 tested, 0.54% active;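 active = primary inhibition of 50% or more at 10 µM, then 40% or more on retest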
Target sequence (P05107 whole entry, looked up, other chains not shown): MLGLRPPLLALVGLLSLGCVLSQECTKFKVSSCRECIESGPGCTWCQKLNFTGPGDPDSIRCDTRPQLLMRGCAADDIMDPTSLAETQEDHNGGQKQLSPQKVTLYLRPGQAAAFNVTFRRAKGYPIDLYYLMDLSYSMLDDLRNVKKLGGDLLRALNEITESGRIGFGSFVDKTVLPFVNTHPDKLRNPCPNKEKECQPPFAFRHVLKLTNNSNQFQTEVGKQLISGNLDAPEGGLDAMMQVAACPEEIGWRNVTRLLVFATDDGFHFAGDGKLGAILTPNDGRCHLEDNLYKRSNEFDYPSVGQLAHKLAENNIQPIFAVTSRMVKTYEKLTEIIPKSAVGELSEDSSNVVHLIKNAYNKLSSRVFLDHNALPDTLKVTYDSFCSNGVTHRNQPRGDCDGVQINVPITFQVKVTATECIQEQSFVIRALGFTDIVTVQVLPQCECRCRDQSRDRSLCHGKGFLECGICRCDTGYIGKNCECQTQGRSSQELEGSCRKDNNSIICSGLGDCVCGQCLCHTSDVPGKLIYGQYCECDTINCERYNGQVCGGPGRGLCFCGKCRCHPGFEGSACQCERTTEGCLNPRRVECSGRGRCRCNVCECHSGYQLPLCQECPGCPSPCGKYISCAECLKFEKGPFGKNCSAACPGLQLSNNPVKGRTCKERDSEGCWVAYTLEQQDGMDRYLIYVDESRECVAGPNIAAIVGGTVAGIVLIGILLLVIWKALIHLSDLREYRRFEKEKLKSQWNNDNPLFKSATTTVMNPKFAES
CYP2C9 activ = activators of human CYP2C9. 96,000 tested, 1.4% active. activation factor at 5 µM. AID 1024. P11712. recombinant CYP2C9, luciferin-H conversion, luminescence; active compounds read high; factor 1 = untreated enzyme, 0 = blocked;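 active = activation factor of 2 or more for CYP2C9 at a 5 µM dose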
CYP2C19 activ = increases human CYP2C19 enzyme activity | recombinant CYP2C19, luciferin-H EGE luminescence; active compounds read high; 0 = fully inhibited enzyme, 1 = untreated enzyme | activation factor at 5 µM | 96,000 tested, under 10 active | AID 1025;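 active = activation factor of at least 2 at 5 µM in the primary screen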
CD11b adhes enh = CD11b/CD18-fibrinogen binding enhancement | K562 CD11b/CD18 adhesion to fibrinogen, ATPlite luminescence | activation, % at 10 µM | 93,000 tested, 0.07% active;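 active = 10 µM primary screen giving 50% or more activity, confirmed by 40% or more on retest at that dose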
CYP2C19 inhib = blocks human cytochrome P450 2C19 | P33261 | CYP2C19 Supersomes, luciferin-H EGE luminescence, 30 min | inhibition, % at 5 µM | 96,000 tested, 21% active | AID 778;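 active = CYP2C19 inhibition above a set limit at 5 µM in the primary screen, cut at about 50% in these data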
Each line names hits and unclear results; the compound was inactive in the other large screens. Rows were chosen to be rich in hits. Some 28% of all compounds tested hit in one or more screens of this group.

CCCCCC(=O)Nc1ccc2oc(-c3cncc(Br)c3)nc2c1	none
CC1(C)Cc2ccccc2C(=O)N1	none
COc1ccc(N(CC(=O)NCc2cccnc2)S(=O)(=O)c2c(C)nn(C)c2C)cc1	CYP2C19 inhib 64
O=C(Cc1c(F)cccc1Cl)Nc1ccon1	CYP2C9 inhib 78
COc1ccc(C)cc1NS(=O)(=O)c1ccc(NS(=O)(=O)c2ccc(NC(C)=O)cc2)cc1	CYP2C9 inhib 66, CYP2C19 inhib 62 (no result: CD11b adhes inh, CD11b adhes enh)
O=S(=O)(Nc1ccc(N2CCOCC2)cc1)c1ccc(Cl)s1	CYP2C9 inhib 100.3, CYP2C19 inhib 100.3
Brc1cccc(/C=N\n2cnnc2)c1	none
CN1CC(=O)N(C)c2ncn(Cc3ccccc3)c2C1=O	none
CC(C)(C)CC(=O)NC(=S)Nc1ccccc1C(F)(F)F	CYP2C9 inhib 52 (no result: CD11b adhes inh, CD11b adhes enh)
CNC(C)c1cc(OC)ccc1OC (configuration not stated)	none (no result: CD11b adhes inh, CD11b adhes enh)
O=C(CCn1nc(-c2ccccc2)c2ccccc2c1=O)NCC1CCCO1 (configuration not stated)	CYP2C9 inhib 54, CYP2C19 inhib 56
CC1(C)NC(C)(C)C(O)(C(N)=O)C1=O (configuration not stated)	none (no result: CD11b adhes inh, CD11b adhes enh)
O=C(NCc1ccco1)c1cc2n(n1)C(C(F)(F)F)CC(c1ccc(F)cc1)N2 (configuration not stated)	none
CCn1c2ccccc2c2cc(NC(=O)CSc3nnc(-c4cccc(F)c4)o3)ccc21	CYP2C9 inhib 69.5, CYP2C19 inhib 90.8
CCCOc1c(Cl)cc(C(=O)Nc2ccc3c(c2)OCO3)cc1OCC	none
COC(=O)c1[nH]c2ccccc2c1NS(=O)(=O)c1ccc(F)c(C)c1	CYP2C19 inhib 93.3
COc1ccc(C(=O)N2CCN(c3nc4cc(C)ccc4cc3C#N)CC2)c(OC)c1	CYP2C9 inhib 55.3
CC1CCN(Cc2ccc(-c3nn[nH]n3)cc2)CC1	none
COc1ccc2nc(N3CCC(O)CC3)c(C#N)cc2c1	CYP2C19 inhib 63.1
CC(C)CNC(=S)NC(=O)c1ccc(Cl)cc1Cl	none (no result: CYP2C9 inhib, CYP2C9 activ, CYP2C19 activ, CYP2C19 inhib)
COCCNC(=O)CSc1nc2ccccc2c(=O)n1CCCC(=O)NCc1ccccc1	CYP2C9 inhib 70
O=C(NCc1ccc(Cl)cc1)C1C2C=CC3(CN(Cc4cccnc4)C(=O)C13)O2 (configuration not stated)	CYP2C9 inhib 53
Cc1ccc(C(=O)c2c(NC(=O)c3cccnc3)sc3c2CCCC3)cc1	none
O=C(CSc1nc2cc3ccccc3cc2[nH]1)Nc1ccc(F)cc1	CYP2C9 inhib 69
CCN1CCCC1CN(Cc1cc2cc(OC)ccc2[nH]c1=O)C(=O)NCc1ccccc1 (configuration not stated)	none
COc1ccc(O)c(-c2[nH]ncc2C(=O)c2ccccc2)c1	CYP2C9 inhib 64, CYP2C19 inhib 81
COc1ccc2c(c1)CCc1c(C(=O)N3CCCc4ccccc43)noc1-2	CYP2C9 inhib 75.0, CYP2C19 inhib 90.1
O=C(NCc1ccccc1)NC(=O)c1ccncc1	CYP2C9 inhib 82, CYP2C19 inhib 95
Cc1ccc(NCc2nnc3n2CCCCC3)cc1	CYP2C19 inhib 75.1
CCC(=O)Nc1cccc(NC(=O)COc2ccc(OC)cc2)c1	none
Cc1oc(CC(C)C)c(CN)c1C(=O)O	none
COCCNC(=O)C(c1ccc(C)o1)N(C(=O)c1snc(C(N)=O)c1N)c1cccc(C)c1 (configuration not stated)	none
COC(=O)c1cc(NC(=O)CC2NC3CCCCC3NC2=O)cc(C(=O)OC)c1 (configuration not stated)	none
Cc1ccc2ccccc2c1COC(=O)c1nonc1N	none
CCc1nc(OCc2ccccc2)c2sc3nc4c(cc3c2n1)COC(C)(C)C4	none
Cc1nn(Cc2ccc(Cl)cc2Cl)c(C)c1NC(=O)c1nn(C)cc1Cl	none (no result: CD11b adhes inh, CD11b adhes enh)
CCc1ccc(C(=O)CSc2nc3ccccc3c(=O)[nH]2)cc1	none
Clc1ccc2noc(-c3ccccc3)c2c1	none
O=C(CSc1oc(-c2cccs2)nc1S(=O)(=O)c1ccc(F)cc1)NCC1CCCO1 (configuration not stated)	CYP2C19 inhib 64
Cc1cc(C(=O)NCc2cccnc2)n(-c2ccccc2)n1	CYP2C19 inhib 59.7
CSc1cccc(NC(=O)CN(c2ccc(C)cc2C)S(C)(=O)=O)c1	CYP2C9 inhib 62.1, CYP2C19 inhib 94.6
O=C(COc1ccccc1)N1CCN(c2ccc([N+](=O)[O-])c(N3CCCCC3)c2)CC1	CYP2C9 inhib 78.7, CYP2C19 inhib 64.2 (no result: CD11b adhes inh, CD11b adhes enh)
O=C(Nc1ccc(Cl)cc1Cl)c1n[nH]c(Cn2cncn2)n1	CYP2C9 inhib 51.2, CYP2C19 inhib 52.7
CCN(CC)S(=O)(=O)c1ccc(NC(=O)c2cc(C(=O)OC)cc([N+](=O)[O-])c2)cc1	none (no result: CYP2C9 inhib, CYP2C9 activ, CYP2C19 activ, CYP2C19 inhib)
CCCCNC(=O)CCn1c(=O)c2ccccc2n(CC(=O)N2CC(C)CC(C)C2)c1=O (configuration not stated)	CYP2C9 inhib 95.2
COc1cccc(NC(=O)N2CCCC2C(=O)NC2CC2)c1 (configuration not stated)	none
Cn1c2ccccc2c(=O)c2c(=O)n(C3CCCCC3)c(-c3ccco3)nc21	none (no result: CYP2C9 inhib, CYP2C9 activ, CYP2C19 activ, CYP2C19 inhib)
COn1c2c(c3c4nonc4ccc31)CCCC2	none
CCn1c(SCC(=O)NC(C)C)nnc1-c1cccs1	none
N/C(CCN1CCCCC1)=N/O	none
C=CCn1c(SCC(=O)Nc2nnc(CC)s2)nnc1-c1ccco1	none
O=C(COC(=O)C1CCCCC1)NCCc1ccccc1	none (no result: CYP2C9 inhib, CYP2C9 activ, CYP2C19 activ, CYP2C19 inhib)
CC1CCN(CC(O)COCCC23CC4CC(CC(C4)C2)C3)CC1 (configuration not stated)	none
Cc1cc(OCC(=O)Nc2ccncc2)ccc1Br	CYP2C9 inhib 99.2, CD11b adhes inh 76.6, CYP2C19 inhib 100.4
O=C1c2ccccc2NC(c2ccco2)N1O (configuration not stated)	none
c1ccc(-c2ncc(CSc3nncn3-c3ccccc3)s2)cc1	CYP2C19 inhib 59
C/C(N)=C(/C#N)C(=O)CSc1nc(C2CCCCC2)n(-c2ccccc2)n1	CYP2C9 inhib 77.2
CC(C)(C)C(=O)NC(=S)Nc1cc(C(F)(F)F)ccc1N1CCOCC1	CYP2C9 inhib 94, CYP2C19 inhib 96
